# Results as given in PubChem BioAssay (NCI).
# The panel holds about 83,000 compounds, 20% with a hit somewhere; the sample as a whole holds those more often.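 Plates (96-well) were seeded with cells, treated with compound at one concentration, and incubated for 48 hours before percent growth was determined.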 Values without a mark were called inactive. Active and inactive are the calls of the source. Rule for the calls: active = growth percent below 10; inactive = the rest.
# Assays:
# Test in all cases: NCI-60 one-dose screen, 48 h (100 = growth as untreated, 0 = no growth, -100 = all killed)
# SR leukemia = conditions: 10 µM unless noted
# RPMI-8226 leukemia = conditions: 10 µM unless noted
# OVCAR-8 ovarian = conditions: 10 µM unless noted
# OVCAR-5 ovarian = conditions: 10 µM unless noted
# OVCAR-4 ovarian = conditions: 10 µM unless noted
# SK-OV-3 ovarian = conditions: 10 µM unless noted
# IGROV1 ovarian = conditions: 10 µM unless noted
# OVCAR-3 ovarian = conditions: 10 µM unless noted
# T-47D breast = conditions: 10 µM unless noted
# BT-549 breast = conditions: 10 µM unless noted
# MDA-MB-435 melanoma = conditions: 10 µM unless noted
# SW-620 colon = conditions: 10 µM unless noted
# MCF7 breast = conditions: 10 µM unless noted
# HCT-116 colon = conditions: 10 µM unless noted
# KM12 colon = conditions: 10 µM unless noted
# HS 578T breast = conditions: 10 µM
# NCI/ADR-RES ovarian = conditions: 10 µM unless noted
# HCC-2998 colon = conditions: 10 µM
SMILES,growth (SR leukemia),growth (RPMI-8226 leukemia),growth (OVCAR-8 ovarian),growth (OVCAR-5 ovarian),growth (OVCAR-4 ovarian),growth (SK-OV-3 ovarian),growth (IGROV1 ovarian),growth (OVCAR-3 ovarian),growth (T-47D breast),growth (BT-549 breast),growth (MDA-MB-435 melanoma),growth (SW-620 colon),growth (MCF7 breast),growth (HCT-116 colon),growth (KM12 colon),growth (HS 578T breast),growth (NCI/ADR-RES ovarian),growth (HCC-2998 colon)
Cc1nc(N)sc1-c1ccnc(Nc2ccc(N3CCOCC3)cc2)n1,2.59% (active),31.4%,34.2%,42.8%,53.7%,8.94% (active),12.3%,59.6%,29.8%,17.3%,67.2%,41.4%,27.2%,26.2%,23.7%,–,–,–
CC#CC(=O)N1CCC[C@H]1c1nc(-c2ccc(C(=O)Nc3ccccn3)cc2)c2c(N)nccn12,68.3%,79.7%,77.8%,78.5%,99.5%,-0.746% (active),64.8%,86.5%,58.1%,84.5%,91.5%,112%,77.5%,83.7%,91.8%,–,–,–
c1cc[n+](Cc2c3ccccc3cc3c2ccc2ccccc23)cc1,21.2%,17.6%,39.8%,81.1%,–,87.9%,13.7%,36%,30.8%,10.4%,51%,57.4%,31.9%,58.1%,35.9%,13.3%,99.3%,42.8%
COc1cc(N2CCC(N3CCN(C)CC3)CC2)ccc1Nc1ncnc(Nc2ccccc2S(=O)(=O)C(C)C)n1,12.7%,101%,99.3%,98.3%,–,87.4%,103%,105%,74.7%,104%,108%,100%,88.6%,88.2%,109%,–,109%,97.3%
Clc1ccc(/C=C/c2cc(N3CCOCC3)c3cc(Cl)c(Cl)cc3n2)cc1,59.4%,-40.9% (active),100%,105%,101%,105%,94.3%,–,91.3%,-20.4% (active),91%,111%,91.7%,98.3%,–,102%,–,–
FC(F)c1nc2ccccc2n1-c1nc(N2CCOCC2)nc(N2CCOCC2)n1,1.58% (active),8.02% (active),-8.56% (active),1.3% (active),-17.1% (active),-46% (active),-37% (active),-0.63% (active),-36.1% (active),-8.49% (active),-8.55% (active),13.4%,1.28% (active),14%,3.42% (active),–,–,–
C=C1C(=O)O[C@H]2[C@H]1CC/C(C=Nc1c(N)cc(C(F)(F)F)cc1C(F)(F)F)=C\CC[C@@]1(C)O[C@@H]21,0.897% (active),-18.7% (active),4.81% (active),-9.13% (active),–,48.8%,-46.3% (active),-93.8% (active),-27% (active),-31.5% (active),-71.9% (active),-54.9% (active),-2.09% (active),-72.8% (active),14.4%,16.7%,-23.1% (active),-77.5% (active)
COC(=O)[C@H](C)NC(=O)[C@@H](OC)[C@@H]1Cc2cc3cc(OC4CC(OC5CC(O)C(O)C(C)O5)C(O)C(C)O4)c(C)c(O)c3c(O)c2C(=O)[C@H]1OC1CC(OC2CC(OC3CC(C)(O)C(O)C(C)O3)C(O)C(C)O2)C(O)C(C)O1 (some centres not stated),7.81% (active),-5.91% (active),9.19% (active),13.5%,–,22.6%,22.8%,5.02% (active),2.98% (active),-32.5% (active),-39.3% (active),10.2%,8.55% (active),4.37% (active),–,-7.37% (active),75.4%,-44% (active)
CCCCn1c(C)nc2cc(Nc3nc(N4CCCCC4)nc4nc[nH]c34)ccc21,31.2%,40.3%,30.1%,50.1%,–,66.5%,30.8%,37.7%,6.78% (active),18%,37.4%,79%,32.5%,48.8%,38.1%,43.8%,35%,66.2%
Cc1c(NC(=O)OC[C@@H]2COCCN2)cn2ncnc(Nc3ccc4c(cnn4Cc4cccc(F)c4)c3)c12,-4.38% (active),5.44% (active),-4.01% (active),7.38% (active),24%,-9.89% (active),-4.73% (active),12.8%,-16.7% (active),0.365% (active),2.07% (active),1.74% (active),1.5% (active),0.842% (active),8.03% (active),–,–,3.83% (active)
Cc1ccc(-c2nc3ccc(Cl)cn3c2NC2CCCCC2)o1,54.3%,51.1%,92.7%,108%,–,72.1%,62.1%,89.7%,58.1%,105%,97.2%,82.9%,72.1%,56.1%,89.2%,88.2%,86.2%,–
O=C(Nc1ccc(-c2ccnc(Nc3ccc(N4CCOCC4)cc3)n2)cc1)[C@@H]1CCCN1,4.92% (active),57%,72.2%,76.8%,71.4%,42.6%,60.8%,76.5%,56.1%,50.9%,57.7%,76.6%,58%,34.1%,35.6%,–,–,–
CC(C)c1ccc(/C=N/Nc2nc3ccccc3s2)cc1,89.9%,88.4%,87.5%,102%,–,89.4%,70%,88.7%,78.2%,99%,107%,102%,76.2%,89%,89%,92.8%,92.6%,104%
CCc1nc(C(N)=O)c(Nc2ccc(N3CCC(N4CCN(C)CC4)CC3)c(OC)c2)nc1NC1CCOCC1,1.01% (active),28.3%,39.6%,26.5%,–,4.92% (active),4.12% (active),53.4%,65.1%,19.9%,52.3%,3.96% (active),25.6%,5.33% (active),–,–,32%,–
COc1cc2nccc(Oc3ccc(NC(=O)C4(C(=O)Nc5ccc(F)cc5)CC4)cc3)c2cc1OC,0.0186% (active),26.4%,19.8%,9.6% (active),–,-15.1% (active),-15.9% (active),41.2%,-14% (active),32.8%,8.75% (active),-27.3% (active),15.6%,1.99% (active),7.5% (active),–,13.8%,30.5%
COc1cc(OC)c(C(=O)/C=C/c2cc3c(cc2OCc2ccccc2)OC(C)(C)CC3)cc1CC=C(C)C,11.6%,–,1.96% (active),64.7%,44.7%,78.6%,66.5%,19.2%,42.3%,27.2%,35.9%,25.5%,28.8%,28.5%,42.4%,69.6%,51.9%,–
